# Results filed as inconclusive are left out. Entries that show only a call come without a potency. Unmarked numbers belong to inactive results. Calls of active or inactive are those of the source. Calls follow the shape of the dose curve; as a rule, active = well fitted cell-killing curve with a large enough effect in the repeat runs; inconclusive = weak or mixed curves, or effect the other way; inactive = flat fitted curve, though single readings scatter.
# Experiment: qHTS assay to identify small molecule agonists of the constitutive androstane receptor (CAR) signaling pathway - cell viability counter screen (AID 1224836); also: nearly all actives have a fitted effect of over 45% in size
# Details: HepG2-CYP2B6-hCAR viability, CellTiter-Fluor, 23 h, PK11195 added to every well; series mostly up to 92.4 µM
# Source text: U.S. Tox21 Program National Center for Advancing Translational Sciences [NCATS] NIH Chemical Genomics Center [NCGC] U.S. Environmental Protection Agency [EPA] National Institutes of Environmental Health Sciences [NIEHS] National Toxicology Program [NTP] U.S. Food and Drug Administration [FDA] Tox21 Assay Overview: The constitutive androstane receptor (CAR) is a nuclear receptor which regulates multiple drug metabolizing enzymes (DMEs) and transporters. Activating CAR will generally increase the transcription and subsequent translation of CYP2B6 and CYP3A4. These two DMEs represent about 50% of the drug metabolizing potential in the body. […] Recently, there have also been studies performed indicating CARs role in energy metabolism and cancer therapy. Therefore, inducing CARs activity could have a potential effect on diabetes and cancer. Identifying environmental toxins and compounds which modulate CAR, through the use of the Tox21 10K compound collection, will be an important step in determining the toxicity and potential therapeutic effects these factors will have on the human body. To differentiate true CAR agonists from cytotoxic substances, the assay is multiplexed with a cell viability assay.
# Tox21 Assay Protocol Summary: A double-stable (hCAR and CYP2B6-2.2kb) transfected cell line, derived from human hepatoma (HepG2) cells, was utilized for the duration of the quantitative high-throughput screens. The HepG2-CYP2B6-hCAR cells were dispensed at 2500 cells/4 uL/well in 1536-well white solid bottom plates using a Multidrop Combi. After the assay plates were incubated at 37 C/5% CO2 for 4 hrs, 23 nL of compounds at 15 concentrations (from 5-48 columns) or positive control (from 1 to 4 columns) were transferred to the assay plates using a Pintool station. One uL of PK11195 (final concentration = 0.75 uM) was added, using a Flying Reagent Dispenser, inside each well. After a 23 hr incubation period at 37 C/5% CO2, 1 uL of CellTiter-Fluor reagent was added into each well of the assay plates using a Flying Reagent Dispenser. The fluorescence intensity in the plates was then measured using a ViewLux plate reader.
Structure (SMILES),Potency,"viability change, negative = cytotoxic"
CC(=O)c1ccc2c(c1)[C@H](NC(=O)c1ccc(F)cc1)[C@@H](O)C(C)(C)O2,inactive,–
CCCCCCCCC(CO)CCCCCC (stereo not given),inactive,–
CCCCCCCCCCCCCCCC(=O)OC/C=C(C)/C=C/C=C(C)/C=C/C1=C(C)CCCC1(C)C,inactive,–
CC(=O)N(CC(=O)N(C)C)c1ccccc1,inactive,–
CCOC(=O)C1=NN(c2ccccc2)C(=O)C1,inactive,–
O=C(c1ccccc1)c1ccc2n1CCC2C(=O)O (stereo not given),inactive,–
CC(CN)CCCN (stereo not given),inactive,–
CC(O)C1CCCCC1 (stereo not given),inactive,–
COC(=O)C(C)=O,inactive,–
CC(C)CCCCCCOC(=O)c1ccc(C(=O)OCCCCCCC(C)C)c(C(=O)OCCCCCCC(C)C)c1,inactive,–
CC1(C)CCC(C)(C)c2cc(NC(=O)c3ccc(C(=O)O)cc3)ccc21,inactive,–
CCCCc1cc2ccccc2c(OCCN(C)C)n1,inactive,–
CC1CCc2cc(F)cc3c(=O)c(C(=O)O)cn1c23 (stereo not given),inactive,–
CCCCOc1cc(C(=O)OCCN(CC)CC)ccc1N,inactive,–
CCCCCCCCCCCCCCCCCBr,–,-1.41% [at 19 µM]
Cc1ccc(C(C)c2ccc(C)c(C)c2)cc1C,inactive,–
CCCCCCCCCCCCC(=O)O,inactive,–
C=CC(=O)OCC(C)OCC(C)OCC(C)OC(=O)C=C (stereo not given),inactive,–
O=C(CCN1CCN2CCCC2C1)N1c2ccccc2Sc2ccc(Cl)cc21 (stereo not given),–,-17% [at 19 µM]
Cc1occc1S,inactive,–

Structure (SMILES),Potency,"viability change, negative = cytotoxic"
ClC(Cl)(Cl)c1ccc(C(Cl)(Cl)Cl)cc1,inactive,–
CCCC[C@H]1CN(CC2CCOCC2)C(=O)OC12CCN(C1(C)CCN(C(=O)c3c(C)ncnc3C)CC1)CC2,inactive,–
Nc1ccc(C(=O)N2CC3CC(CN(Cc4ccccc4)C3)C2)cc1,inactive,–
O=[N+]([O-])c1cccc(Cl)c1Cl,inactive,–
COc1cc(C(C)(C)C)c(O)c(C(C)(C)C)c1,inactive,–
CC(=O)N(O)CCCCCNC(=O)CCC(=O)N(O)CCCCCNC(=O)CCC(=O)N(O)CCCCCN,inactive,–
CN(C)C/C=C(/c1ccc(Br)cc1)c1cccnc1,inactive,–
CC(C)c1cccc(C(C)C)c1NC(=O)NS(=O)(=O)c1cc(C(C)(C)O)co1,inactive,–
CC(C)CC=O,inactive,–
O=C1c2cccc(O)c2C(=O)c2c(O)cc(CO)cc21,inactive,–
OCC1CC2CC1C1CCC(CO)C21 (stereo not given),inactive,–
CCN(CC)C(C)CN1c2ccccc2Sc2ccccc21 (stereo not given),inactive,–
C=CC(=O)OCCOC(=O)CCC(=O)O,inactive,–
CC(C)(C)c1cc(CCC(=O)OCC(COC(=O)CCc2cc(C(C)(C)C)c(O)c(C(C)(C)C)c2)(COC(=O)CCc2cc(C(C)(C)C)c(O)c(C(C)(C)C)c2)COC(=O)CCc2cc(C(C)(C)C)c(O)c(C(C)(C)C)c2)cc(C(C)(C)C)c1O,inactive,–
Cc1ncsc1CCO,inactive,–
COc1ccc([C@@H]2Sc3ccccc3N(CCN(C)C)C(=O)[C@@H]2OC(C)=O)cc1,inactive,–
NCCCN(CCO)CCO,inactive,–
O=C(O)Cc1sc(-c2ccccc2)nc1-c1ccc(Cl)cc1,inactive,–
Cl/C(=C\n1cncn1)c1ccc(Cl)cc1Cl,inactive,–
CCCCCCCCN(C)C,inactive,–

# From PubChem BioAssay (Tox21)
